# According to PMC7862700, “An all-to-all approach to the identification of sequence-specific readers for epigenetic DNA modifications on cytosine”:
# Legend:
# Assay in all cases: DAPPL (digital affinity profiling via proximity ligation, sequencing); 10 mM Tris-HCl pH 7.5, 50 mM NaCl, 1 mM DTT, 4% glycerol, room temperature, 30 min; GST-TFs on glutathione beads, 16-mer random dsDNA library, 0.1% formaldehyde crosslink after washing; high values mean tight binding
# FEV = molecular target: T1, FEV (Homo sapiens, UniProt Q99581 1-238); details: protein: recombinant; tags: N-terminal GST; dsDNA, one strand shown
# T1 sequence: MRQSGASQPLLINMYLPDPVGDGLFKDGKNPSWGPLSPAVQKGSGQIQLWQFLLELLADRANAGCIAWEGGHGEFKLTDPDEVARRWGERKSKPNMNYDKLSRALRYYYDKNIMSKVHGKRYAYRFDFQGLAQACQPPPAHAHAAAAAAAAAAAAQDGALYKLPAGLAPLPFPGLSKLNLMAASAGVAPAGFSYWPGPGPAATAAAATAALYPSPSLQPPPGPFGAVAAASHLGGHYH
# Outline: (§1)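 Binding signal is each hexamer's read frequency for a factor divided by its frequency in the tag-only sample. The factors were GST-fused human transcription factors from yeast, captured on glutathione beads, DNA-barcoded and pooled with that sample. Pools were incubated with 200 nmole of a random double-stranded 16-mer DNA library in Tris/NaCl/DTT/glycerol buffer at room temperature for 30 min, then washed, crosslinked with 0.1% formaldehyde, proximity-ligated with BsaI/T4 ligase (1 h, 37 °C), PCR-amplified and sequenced on an Illumina NextSeq500.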
# ETV5 = ETV5 (Homo sapiens, UniProt P41161 1-510); details: protein: recombinant; tags: N-terminal GST; dsDNA, one strand shown
# ETV5, sequence (P41161 whole entry): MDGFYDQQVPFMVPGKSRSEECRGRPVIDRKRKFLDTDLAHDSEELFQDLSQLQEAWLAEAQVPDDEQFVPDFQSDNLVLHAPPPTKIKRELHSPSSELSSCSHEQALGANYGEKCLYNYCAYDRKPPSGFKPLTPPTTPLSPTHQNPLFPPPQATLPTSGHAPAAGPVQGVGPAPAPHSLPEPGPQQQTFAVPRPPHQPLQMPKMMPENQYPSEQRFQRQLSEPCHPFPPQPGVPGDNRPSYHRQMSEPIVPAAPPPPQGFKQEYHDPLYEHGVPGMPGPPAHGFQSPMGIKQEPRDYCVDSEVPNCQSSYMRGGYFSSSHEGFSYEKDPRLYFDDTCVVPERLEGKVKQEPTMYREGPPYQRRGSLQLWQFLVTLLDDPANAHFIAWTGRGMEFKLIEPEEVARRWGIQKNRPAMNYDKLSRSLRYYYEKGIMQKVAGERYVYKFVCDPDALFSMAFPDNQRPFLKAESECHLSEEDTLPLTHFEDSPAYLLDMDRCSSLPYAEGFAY
# Outline: as §1
# HSF1 = HSF1 (Homo sapiens, UniProt Q00613 1-529); details: protein: recombinant; tags: N-terminal GST; chain copies: 3; dsDNA, one strand shown
# HSF1, sequence (Q00613 whole entry): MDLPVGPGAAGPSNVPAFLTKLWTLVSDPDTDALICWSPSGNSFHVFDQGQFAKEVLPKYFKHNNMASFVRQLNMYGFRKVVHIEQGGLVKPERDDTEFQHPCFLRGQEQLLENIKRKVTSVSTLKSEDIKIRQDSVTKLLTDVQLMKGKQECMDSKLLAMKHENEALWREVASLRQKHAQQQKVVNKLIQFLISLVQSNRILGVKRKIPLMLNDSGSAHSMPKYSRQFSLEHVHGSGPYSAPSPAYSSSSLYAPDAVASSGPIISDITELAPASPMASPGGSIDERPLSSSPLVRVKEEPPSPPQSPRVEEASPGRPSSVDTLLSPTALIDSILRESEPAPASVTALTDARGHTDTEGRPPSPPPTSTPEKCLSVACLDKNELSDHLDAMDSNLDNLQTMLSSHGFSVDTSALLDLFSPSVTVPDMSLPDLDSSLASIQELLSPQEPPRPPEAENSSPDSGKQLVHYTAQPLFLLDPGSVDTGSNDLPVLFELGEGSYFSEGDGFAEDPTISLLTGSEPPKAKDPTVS
# Outline: as §1
# SPIC = molecular target: T2, SPIC (Homo sapiens, UniProt Q8N5J4 1-248); details: protein: recombinant; tags: N-terminal GST; dsDNA, one strand shown
# T2 sequence: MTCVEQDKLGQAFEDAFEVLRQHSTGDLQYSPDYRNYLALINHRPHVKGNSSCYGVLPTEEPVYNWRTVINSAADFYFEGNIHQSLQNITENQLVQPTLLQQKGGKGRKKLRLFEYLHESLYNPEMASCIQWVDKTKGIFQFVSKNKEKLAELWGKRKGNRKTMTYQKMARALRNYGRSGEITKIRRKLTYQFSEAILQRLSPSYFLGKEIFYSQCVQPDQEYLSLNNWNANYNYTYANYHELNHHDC
# Outline: as §1
# ELF4 = ELF4 (Homo sapiens, UniProt Q99607 1-663); details: protein: recombinant; tags: N-terminal GST; dsDNA, one strand shown
# ELF4, sequence (Q99607 whole entry): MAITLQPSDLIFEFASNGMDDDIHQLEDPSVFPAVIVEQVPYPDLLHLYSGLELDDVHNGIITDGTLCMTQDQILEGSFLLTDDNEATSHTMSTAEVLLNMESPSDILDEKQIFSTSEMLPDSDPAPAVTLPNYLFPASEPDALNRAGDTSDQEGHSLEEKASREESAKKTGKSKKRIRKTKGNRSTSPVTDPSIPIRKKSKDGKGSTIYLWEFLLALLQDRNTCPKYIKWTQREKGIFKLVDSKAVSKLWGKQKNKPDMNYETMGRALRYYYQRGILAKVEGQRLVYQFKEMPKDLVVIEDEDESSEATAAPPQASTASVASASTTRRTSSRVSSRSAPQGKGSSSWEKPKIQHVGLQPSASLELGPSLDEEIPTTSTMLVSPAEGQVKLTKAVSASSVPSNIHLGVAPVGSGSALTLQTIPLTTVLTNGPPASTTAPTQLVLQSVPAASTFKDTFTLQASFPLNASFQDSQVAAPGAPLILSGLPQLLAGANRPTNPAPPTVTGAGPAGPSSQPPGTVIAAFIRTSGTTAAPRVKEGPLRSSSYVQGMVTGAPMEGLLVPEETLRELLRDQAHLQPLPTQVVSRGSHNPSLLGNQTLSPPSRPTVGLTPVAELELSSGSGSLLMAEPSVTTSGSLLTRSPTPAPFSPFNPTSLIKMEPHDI
# Outline: as §1
# ELK4 = molecular target: T3, ELK4 (Homo sapiens, UniProt P28324-2 1-405); details: protein: recombinant; tags: N-terminal GST; dsDNA, one strand shown
# T3 sequence: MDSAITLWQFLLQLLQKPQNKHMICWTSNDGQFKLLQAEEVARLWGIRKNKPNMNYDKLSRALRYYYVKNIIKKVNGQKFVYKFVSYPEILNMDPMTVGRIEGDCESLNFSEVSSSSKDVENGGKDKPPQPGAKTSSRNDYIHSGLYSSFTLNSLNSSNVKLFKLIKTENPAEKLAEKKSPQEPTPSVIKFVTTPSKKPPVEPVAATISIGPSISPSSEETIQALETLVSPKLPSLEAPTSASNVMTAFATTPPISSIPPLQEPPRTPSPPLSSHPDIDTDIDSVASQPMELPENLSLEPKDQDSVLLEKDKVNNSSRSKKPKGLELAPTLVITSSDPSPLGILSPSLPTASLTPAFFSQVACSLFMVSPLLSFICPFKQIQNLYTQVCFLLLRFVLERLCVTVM
# Outline: as §1
# ETV2 = molecular target: T4, ETV2 (Homo sapiens, UniProt O00321 1-342); details: protein: recombinant; tags: N-terminal GST; dsDNA, one strand shown
# T4 sequence: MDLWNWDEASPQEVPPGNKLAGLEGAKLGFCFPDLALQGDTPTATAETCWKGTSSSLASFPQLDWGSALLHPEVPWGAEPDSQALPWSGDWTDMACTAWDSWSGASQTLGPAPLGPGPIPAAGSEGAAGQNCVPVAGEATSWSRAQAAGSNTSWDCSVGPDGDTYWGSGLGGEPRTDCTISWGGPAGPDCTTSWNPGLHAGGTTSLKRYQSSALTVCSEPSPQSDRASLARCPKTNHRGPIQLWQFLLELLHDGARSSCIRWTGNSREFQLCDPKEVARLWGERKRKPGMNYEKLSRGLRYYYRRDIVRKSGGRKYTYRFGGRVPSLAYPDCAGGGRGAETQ
# Outline: as §1
# ELF3 = molecular target: T5, ELF3 (Homo sapiens, UniProt P78545 1-371); details: protein: recombinant; tags: N-terminal GST; dsDNA, one strand shown
# T5 sequence: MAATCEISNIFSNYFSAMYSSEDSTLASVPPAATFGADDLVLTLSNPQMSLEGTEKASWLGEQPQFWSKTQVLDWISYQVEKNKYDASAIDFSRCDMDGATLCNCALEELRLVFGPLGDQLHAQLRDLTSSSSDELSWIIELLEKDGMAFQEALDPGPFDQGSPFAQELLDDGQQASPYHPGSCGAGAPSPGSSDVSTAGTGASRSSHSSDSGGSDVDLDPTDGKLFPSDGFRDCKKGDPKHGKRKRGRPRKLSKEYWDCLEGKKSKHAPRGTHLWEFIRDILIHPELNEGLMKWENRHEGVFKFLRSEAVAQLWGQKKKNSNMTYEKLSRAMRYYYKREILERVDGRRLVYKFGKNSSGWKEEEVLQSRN
# Outline: as §1
# CRX = CRX (Homo sapiens, UniProt O43186 1-299); details: protein: recombinant; tags: N-terminal GST; dsDNA, one strand shown
# CRX, sequence (O43186 whole entry): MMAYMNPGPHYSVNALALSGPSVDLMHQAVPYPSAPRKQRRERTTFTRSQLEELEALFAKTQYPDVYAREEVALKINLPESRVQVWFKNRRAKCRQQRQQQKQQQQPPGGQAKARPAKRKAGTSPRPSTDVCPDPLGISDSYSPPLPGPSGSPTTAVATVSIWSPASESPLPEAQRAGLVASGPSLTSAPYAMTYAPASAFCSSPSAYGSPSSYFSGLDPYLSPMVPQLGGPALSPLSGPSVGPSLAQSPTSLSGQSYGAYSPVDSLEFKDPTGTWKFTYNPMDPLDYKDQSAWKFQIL
# Outline: as §1
# ETV1 = ETV1 (Homo sapiens, UniProt P50549 1-477); details: protein: recombinant; tags: N-terminal GST; dsDNA, one strand shown
# ETV1, sequence (P50549 whole entry): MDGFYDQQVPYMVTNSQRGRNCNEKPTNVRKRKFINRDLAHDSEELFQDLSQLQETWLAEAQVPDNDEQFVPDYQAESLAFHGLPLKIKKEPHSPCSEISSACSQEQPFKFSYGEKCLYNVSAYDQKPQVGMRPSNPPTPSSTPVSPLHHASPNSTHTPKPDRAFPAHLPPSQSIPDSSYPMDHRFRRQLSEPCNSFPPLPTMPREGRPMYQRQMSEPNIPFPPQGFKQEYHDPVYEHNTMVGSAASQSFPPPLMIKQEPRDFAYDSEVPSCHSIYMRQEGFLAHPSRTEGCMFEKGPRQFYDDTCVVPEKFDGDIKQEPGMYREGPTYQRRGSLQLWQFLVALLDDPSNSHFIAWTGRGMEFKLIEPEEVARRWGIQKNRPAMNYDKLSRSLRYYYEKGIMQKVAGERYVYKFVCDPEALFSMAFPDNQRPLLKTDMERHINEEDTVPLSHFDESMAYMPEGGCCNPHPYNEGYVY
# Outline: as §1
# ERF = molecular target: T6, ERF (Homo sapiens, UniProt P50548 1-548); details: protein: recombinant; tags: N-terminal GST; dsDNA, one strand shown
# T6 sequence: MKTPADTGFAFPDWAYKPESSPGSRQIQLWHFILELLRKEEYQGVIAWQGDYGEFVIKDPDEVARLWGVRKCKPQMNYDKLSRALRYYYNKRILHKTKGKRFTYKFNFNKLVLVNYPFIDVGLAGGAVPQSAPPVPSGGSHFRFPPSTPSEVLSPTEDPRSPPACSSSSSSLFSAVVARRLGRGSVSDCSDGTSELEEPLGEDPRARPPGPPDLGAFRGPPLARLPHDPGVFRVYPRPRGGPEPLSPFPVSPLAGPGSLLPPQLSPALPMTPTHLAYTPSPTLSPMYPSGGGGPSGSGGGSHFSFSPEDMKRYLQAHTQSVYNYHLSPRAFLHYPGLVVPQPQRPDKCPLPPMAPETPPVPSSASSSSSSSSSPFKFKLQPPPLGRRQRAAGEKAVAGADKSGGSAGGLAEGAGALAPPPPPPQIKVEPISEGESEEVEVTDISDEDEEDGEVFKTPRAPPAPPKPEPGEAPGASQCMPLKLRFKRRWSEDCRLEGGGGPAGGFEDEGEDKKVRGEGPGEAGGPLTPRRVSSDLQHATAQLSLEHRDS
# Outline: as §1
# ETV3L = molecular target: T7, ETV3L (Homo sapiens, UniProt Q6ZN32 1-361); details: protein: recombinant; tags: N-terminal GST; dsDNA, one strand shown
# T7 sequence: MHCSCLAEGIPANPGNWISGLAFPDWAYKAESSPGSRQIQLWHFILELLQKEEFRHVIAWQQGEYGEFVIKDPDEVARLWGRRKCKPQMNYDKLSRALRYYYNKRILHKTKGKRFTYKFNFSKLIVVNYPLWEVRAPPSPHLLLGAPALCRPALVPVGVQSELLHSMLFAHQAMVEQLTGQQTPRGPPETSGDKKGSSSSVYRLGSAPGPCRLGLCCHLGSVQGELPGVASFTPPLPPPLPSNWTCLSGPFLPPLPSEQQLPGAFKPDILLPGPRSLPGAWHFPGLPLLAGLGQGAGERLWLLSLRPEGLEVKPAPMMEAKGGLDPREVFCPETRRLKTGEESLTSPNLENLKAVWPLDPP
# Outline: as §1
# ETS2 = molecular target: T8, ETS2 (Homo sapiens, UniProt P15036 1-469); details: protein: recombinant; tags: N-terminal GST; dsDNA, one strand shown
# T8 sequence: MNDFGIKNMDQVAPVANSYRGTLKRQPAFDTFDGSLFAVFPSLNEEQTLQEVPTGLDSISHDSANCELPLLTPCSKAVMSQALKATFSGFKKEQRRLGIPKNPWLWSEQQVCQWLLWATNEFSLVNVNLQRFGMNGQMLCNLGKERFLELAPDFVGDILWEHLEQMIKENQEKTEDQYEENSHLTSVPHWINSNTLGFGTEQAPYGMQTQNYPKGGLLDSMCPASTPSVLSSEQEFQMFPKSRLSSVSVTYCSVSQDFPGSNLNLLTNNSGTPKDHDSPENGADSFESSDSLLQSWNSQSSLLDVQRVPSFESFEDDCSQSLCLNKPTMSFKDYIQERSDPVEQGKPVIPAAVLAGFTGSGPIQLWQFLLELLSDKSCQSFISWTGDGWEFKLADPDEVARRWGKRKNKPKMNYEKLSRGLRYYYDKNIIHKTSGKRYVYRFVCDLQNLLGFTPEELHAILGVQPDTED
# Outline: as §1
# SPDEF = molecular target: T9, SPDEF (Homo sapiens, UniProt O95238 1-335); details: protein: recombinant; tags: N-terminal GST; dsDNA, one strand shown
# T9 sequence: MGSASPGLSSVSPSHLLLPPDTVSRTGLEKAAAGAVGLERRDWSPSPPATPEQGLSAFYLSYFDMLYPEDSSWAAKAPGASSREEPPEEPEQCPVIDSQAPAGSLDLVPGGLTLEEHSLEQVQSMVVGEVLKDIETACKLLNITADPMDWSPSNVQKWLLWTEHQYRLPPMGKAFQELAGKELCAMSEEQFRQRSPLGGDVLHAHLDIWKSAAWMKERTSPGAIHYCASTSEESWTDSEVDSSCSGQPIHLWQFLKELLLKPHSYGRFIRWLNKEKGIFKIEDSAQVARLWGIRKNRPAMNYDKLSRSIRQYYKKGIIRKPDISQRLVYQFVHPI
# Outline: as §1
# ETV7 = molecular target: T10, ETV7 (Homo sapiens, UniProt Q9Y603 1-341); details: protein: recombinant; tags: N-terminal GST; dsDNA, one strand shown
# T10 sequence: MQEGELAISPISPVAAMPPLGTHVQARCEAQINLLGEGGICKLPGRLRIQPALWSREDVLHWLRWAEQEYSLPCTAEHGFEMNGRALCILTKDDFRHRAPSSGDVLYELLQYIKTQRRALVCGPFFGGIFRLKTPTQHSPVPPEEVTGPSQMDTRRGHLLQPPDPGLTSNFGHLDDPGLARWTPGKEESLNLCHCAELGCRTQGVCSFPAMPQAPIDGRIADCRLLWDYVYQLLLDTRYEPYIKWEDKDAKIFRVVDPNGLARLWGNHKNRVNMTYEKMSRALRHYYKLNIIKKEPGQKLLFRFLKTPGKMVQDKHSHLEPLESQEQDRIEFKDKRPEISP
# Outline: as §1
# ELF5 = molecular target: T11, ELF5 (Homo sapiens, UniProt Q9UKW6-2 1-255); details: protein: recombinant; tags: N-terminal GST; dsDNA, one strand shown
# T11 sequence: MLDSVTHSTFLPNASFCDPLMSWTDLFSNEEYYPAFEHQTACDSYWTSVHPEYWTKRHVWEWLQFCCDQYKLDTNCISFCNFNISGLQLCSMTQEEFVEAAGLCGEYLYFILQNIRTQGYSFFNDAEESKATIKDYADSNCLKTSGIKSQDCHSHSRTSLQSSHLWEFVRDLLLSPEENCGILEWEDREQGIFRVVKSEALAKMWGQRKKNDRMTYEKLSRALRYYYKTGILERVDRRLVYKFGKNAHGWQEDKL
# Outline: as §1
# ETV3 = molecular target: T12, ETV3 (Homo sapiens, UniProt P41162-2 1-143); details: protein: recombinant; tags: N-terminal GST; dsDNA, one strand shown
# T12 sequence: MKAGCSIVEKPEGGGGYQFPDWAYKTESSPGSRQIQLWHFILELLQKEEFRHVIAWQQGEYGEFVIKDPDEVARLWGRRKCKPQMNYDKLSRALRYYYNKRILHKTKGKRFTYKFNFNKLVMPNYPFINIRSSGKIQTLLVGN
# Outline: as §1
# ETV6 = ETV6 (Homo sapiens, UniProt P41212 1-452); details: protein: recombinant; tags: N-terminal GST; dsDNA, one strand shown
# ETV6, sequence (P41212 whole entry): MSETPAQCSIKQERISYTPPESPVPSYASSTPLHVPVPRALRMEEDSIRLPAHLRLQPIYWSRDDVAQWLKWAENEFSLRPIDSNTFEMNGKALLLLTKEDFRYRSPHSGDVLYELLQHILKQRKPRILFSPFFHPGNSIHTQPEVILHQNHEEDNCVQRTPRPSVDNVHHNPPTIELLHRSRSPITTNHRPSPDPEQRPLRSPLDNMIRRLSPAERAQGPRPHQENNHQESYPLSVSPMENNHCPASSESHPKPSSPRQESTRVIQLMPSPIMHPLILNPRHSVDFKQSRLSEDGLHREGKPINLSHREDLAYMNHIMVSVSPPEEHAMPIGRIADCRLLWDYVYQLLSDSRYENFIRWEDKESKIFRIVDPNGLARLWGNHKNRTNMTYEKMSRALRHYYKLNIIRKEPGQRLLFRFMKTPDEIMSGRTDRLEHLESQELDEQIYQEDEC
# Outline: as §1
sequence,measurement,setting,value
TATAAC,binding signal,FEV,"1.26 fold enrichment (6-mer frequency, TF over GST control)"
same,binding signal,ETV5,"1.2 fold enrichment (6-mer frequency, TF over GST control)"
same,binding signal,HSF1,"1.15 fold enrichment (6-mer frequency, TF over GST control)"
same,binding signal,SPIC,"1.2 fold enrichment (6-mer frequency, TF over GST control)"
same,binding signal,ELF4,"1.2 fold enrichment (6-mer frequency, TF over GST control)"
same,binding signal,ELK4,"1.17 fold enrichment (6-mer frequency, TF over GST control)"
same,binding signal,ETV2,"1.1 fold enrichment (6-mer frequency, TF over GST control)"
same,binding signal,ELF3,"1.25 fold enrichment (6-mer frequency, TF over GST control)"
same,binding signal,CRX,"1.43 fold enrichment (6-mer frequency, TF over GST control)"
same,binding signal,ETV1,"1.25 fold enrichment (6-mer frequency, TF over GST control)"
same,binding signal,ERF,"1.18 fold enrichment (6-mer frequency, TF over GST control)"
same,binding signal,ETV3L,"1.21 fold enrichment (6-mer frequency, TF over GST control)"
same,binding signal,ETS2,"1.25 fold enrichment (6-mer frequency, TF over GST control)"
same,binding signal,SPDEF,"1.25 fold enrichment (6-mer frequency, TF over GST control)"
same,binding signal,ETV7,"1.26 fold enrichment (6-mer frequency, TF over GST control)"
same,binding signal,ELF5,"1.25 fold enrichment (6-mer frequency, TF over GST control)"
same,binding signal,ETV3,"1.25 fold enrichment (6-mer frequency, TF over GST control)"
same,binding signal,ETV6,"1.19 fold enrichment (6-mer frequency, TF over GST control)"
